# Data: PubChem BioAssay AID1851 (National Center for Advancing Translational Sciences (NCATS), 2009)
# Out of some 16,000 compounds screened, about 4,000 (25%) were called active. Another 26% or so got no clear call; they are omitted. Calls come from the whole dose curve; as a rule, active = well fitted curve in the direction sought with a large enough effect; inconclusive = small, poorly fitted or top-dose-only effect, or effect the other way; inactive = no such curve, though single readings can be large or run the other way. A selection follows.
# Biological target: Cytochrome P450 2C9 (Homo sapiens) (UniProt P11712)
# Assay: Cytochrome panel assay with activity outcomes
# Conditions: recombinant CYP, pro-luciferin dealkylation, luminescence, p450-cyp2c9; series mostly up to 57.1 µM; activity, negative = inhibition: at the top concentration
# % is set by controls: 0 for no effect and ±100 for the full control effect.
# Chain of Cytochrome P450 2C9 (Homo sapiens) (P11712 whole entry, looked up): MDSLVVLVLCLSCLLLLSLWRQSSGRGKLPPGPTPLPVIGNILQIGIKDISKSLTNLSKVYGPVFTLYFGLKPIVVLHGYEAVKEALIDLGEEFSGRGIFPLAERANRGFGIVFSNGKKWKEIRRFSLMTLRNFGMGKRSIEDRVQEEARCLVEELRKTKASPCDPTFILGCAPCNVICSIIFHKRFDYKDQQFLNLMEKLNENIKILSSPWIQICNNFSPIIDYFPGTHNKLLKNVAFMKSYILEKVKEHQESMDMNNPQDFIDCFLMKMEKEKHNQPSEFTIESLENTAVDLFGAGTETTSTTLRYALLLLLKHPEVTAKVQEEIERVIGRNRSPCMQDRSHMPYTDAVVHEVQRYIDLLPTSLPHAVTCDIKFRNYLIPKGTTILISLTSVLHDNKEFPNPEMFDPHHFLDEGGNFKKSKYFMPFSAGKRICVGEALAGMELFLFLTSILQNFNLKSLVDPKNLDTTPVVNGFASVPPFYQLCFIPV
SMILES,"activity, negative = inhibition",AC50
CCC1(CCSC(=N)N)C(=O)NC(=O)NC1=O,12.6% [at 11.4 µM] (inactive),–
CC(C)[N+](C)(CCC(C(N)=O)(c1ccccc1)c1ccccc1)C(C)C,-15% [at 25.6 µM] (inactive),–
O=C(O)CNC(=O)[C@@H](CS)Cc1ccccc1,inactive,–
O=C(/C=C\c1ccc(Cl)cc1)N[C@@]12CCC(=O)[C@@H]3Oc4c(O)ccc5c4[C@@]31CCN(CC1CC1)[C@@H]2C5,–,15.8 µM (active)
CC(C)c1nccn1Cc1ccc(Cl)cc1Cl,-23.6% [at 11.4 µM] (inactive),–
O=C1NCN(c2ccccc2)C12CCN(CCCOc1ccc(F)cc1)CC2,-0.771% (inactive),–
CC(C)(C)NC[C@@H](O)COc1cccc2[nH]c(C#N)cc12,-27.6% (inactive),–
CC[N+](CC)(CC)CCOc1cccc(OCC[N+](CC)(CC)CC)c1OCC[N+](CC)(CC)CC,-12% (inactive),–
c1cc(CN2CCCC3(CCNCC3)C2)ccn1,-28.9% (inactive),–
CNC[C@H](O)c1ccc(OC(=O)C(C)(C)C)c(OC(=O)C(C)(C)C)c1,inactive,–
CN=C(NC#N)NCCSCc1nc[nH]c1C,-1.35% (inactive),–
O=C(O)[C@H]1[C@H](C(=O)O)[C@H]2CC[C@@H]1O2,5.98% (inactive),–
COC(=O)[C@@H]1c2cc3c(c(O)c2[C@@H](O)C[C@]1(C)O)C(=O)c1c(O)cc2c(c1C3=O)O[C@H]1O[C@@]2(C)[C@@H](O)[C@H](N(C)C)[C@H]1O,-12.9% [at 11.4 µM] (inactive),–
Cc1cccc(NC(=S)NC2CC3CCCC(C2)N3Cc2cccs2)c1 (stereo not drawn),-10.8% (inactive),–
O=C(O)C(C(=O)O)P(=S)(S)c1ccccc1 (stereo not drawn),4.02% [at 11.4 µM] (inactive),–
COC(=O)c1cc2c(cn1)[nH]c1ccccc12,inactive,–
COc1cc([C@@H](O)CN)ccc1O,-10.9% (inactive),–
CNC[C@H](O)c1ccc(O)cc1,-2.51% [at 25.6 µM] (inactive),–
C=Cn1ccnc1P(=S)(c1nccn1C=C)C1CCCCC1,–,11.2 µM (active)
C[C@@H]1CC[C@@H]2N(C1)C[C@H]1[C@@](O)([C@H](O)C[C@]3(O)[C@H]4CC[C@H]5[C@]6(O)O[C@]4(C[C@]13O)[C@@]5(C)CC[C@@H]6O)[C@@]2(C)O,-2.76% [at 11.4 µM] (inactive),–
CCN(CC)CCO[C@H]1CC[C@@]2(C)C(=CC[C@@H]3[C@H]2CC[C@]2(C)C(=O)CC[C@H]32)C1,-1.59% (inactive),–
C[C@@H]1[C@@H]2Cc3ccc(O)cc3[C@@]1(C)CCN2CC1CC1,-8.03% (inactive),–
C[C@@]12CC[C@H](O[C@@H]3O[C@H](CO)[C@@H](O)[C@H](O)[C@@H]3O)C[C@@H]1CC[C@H]1[C@H]2CC[C@@]2(C)[C@@H](C3=CCOC3=O)CC[C@]12O,2% [at 11.4 µM] (inactive),–
CC(C)c1c(CN(C)[C@@H](C)Cc2ccccc2)n(C)n(-c2ccccc2)c1=O,–,7.94 µM (active)
O=C(Nc1cccc(F)c1)N1CC2(CCNCC2)C1,5.38% (inactive),–
C[C@@H]1Cc2cc3c(cc2C(c2ccc(N)cc2)=NN1)OCO3,–,25.1 µM (active)
Nc1nc(N)c(Cn2ccnc2)c(=O)[nH]1,-12.8% [at 11.4 µM] (inactive),–
CCCCc1nc2ccccc2c(=O)n1-c1ccc(Cl)cc1[N+](=O)[O-],-8.02% (inactive),–
